Screening data deposited in PubChem BioAssay by National Center for Advancing Translational Sciences (NCATS).
D1 PAM = potentiators of human D1 dopamine receptor. P21728. 0.036% of 360,000 active. HEK293 TREx D1 cells, calcium flux, dopamine EC20 potentiation. potentiation, % at 10 µM; in the data active = potentiation above about 30%; also: 0% is about no effect
Target sequence (P21728 whole entry, looked up): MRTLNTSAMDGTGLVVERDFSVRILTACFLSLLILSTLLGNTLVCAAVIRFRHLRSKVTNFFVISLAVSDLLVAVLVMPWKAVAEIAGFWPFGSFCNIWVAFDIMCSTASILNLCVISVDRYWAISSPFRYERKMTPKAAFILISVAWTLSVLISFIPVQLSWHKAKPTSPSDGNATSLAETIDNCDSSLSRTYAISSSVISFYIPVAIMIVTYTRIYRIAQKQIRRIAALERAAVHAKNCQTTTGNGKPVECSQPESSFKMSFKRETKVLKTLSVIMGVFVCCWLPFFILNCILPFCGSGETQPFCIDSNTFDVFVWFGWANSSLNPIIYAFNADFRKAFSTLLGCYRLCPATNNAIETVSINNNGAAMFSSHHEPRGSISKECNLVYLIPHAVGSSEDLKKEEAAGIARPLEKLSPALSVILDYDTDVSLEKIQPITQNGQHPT
TRHR agonist = TRH receptor (human) agonism; 0.18% of 360,000 active; AID 493084; activation, % at 2 µM; TRHR cells, calcium flux fluo-8, FDSS agonist mode; also: 0% is about no effect
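In this calcium-flux screen, cells bearing human TRHR are dye-loaded with fluo-8, baselined for 10 cycles, then exposed to library compounds; positive kinetic calcium responses during the agonist phase mark hits, with TRH as control.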
TRHR PAM = allosterically enhances the human TRH receptor. P34981. TRHR cells, fluo-8 calcium fluorescence, EC20 TRH enhancement. enhancement, % at 2 µM. 0.66% of 360,000 active. AID 493056; in the data active = enhancement above about 30%; also: 0% is about no effect
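TRHR-expressing cells loaded with fluo-8 calcium dye were read kinetically (ex 480/em 530) during compound addition, then stimulated with an EC20 of TRH (10 nM final). Enhancement of the Gq-mediated intracellular calcium response was scored.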
D1 agonist = human D1 receptor agonism. 1% of 360,000 active. P21728. activation, % at 2 µM. HEK293 T-REx D1 cells, calcium flux, agonist mode; also: 0% is about no effect
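Tetracycline-induced HEK293 TREx D1 cells, force-coupled to calcium signalling, were dye-loaded with a no-wash calcium kit. Compound was pin-added after a 10 s baseline. Fluorescence was read kinetically at 1 cycle/s for 180 s, with calcium rises flagged as agonism.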
D1 antag = blocks dopamine activation of the human D1 receptor. HEK293 TREx D1 cells, calcium flux, dopamine EC80; active compounds read low. activity change, negative = inhibition, % at 10 µM. 3.2% of 360,000 active; in the data active = activity change below about -30%; also: % is scaled to controls: 0 for no effect and ±100 for the full control effect
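Tetracycline-induced HEK293 Trex D1 cells, force-coupled to calcium, dye-loaded; compounds added and read 180 s, then EC80 dopamine added and calcium flux tracked kinetically another 180 s.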
* hit, by the source's call; nt = no result shown. Most compounds without a hit are left out; they make up all but 4.7% or so of the library. Rule as the data show it, unless noted: active = activation above about 30%; inactive = the rest.

SMILES	D1 PAM	TRHR agonist	TRHR PAM	D1 agonist	D1 antag
Cc1ccc(N(C)C(CNS(=O)(=O)c2ccccc2)c2ccccc2)cc1 (stereo not drawn)	-1	0	2	3	-48*
Cc1c(O)c2c3c(cccc3c1O)C(=O)N(c1ccccc1)C2=O	-2	29	2	53*	-8
O=C(CCCn1c(=S)[nH]c2cc3c(cc2c1=O)OCO3)NCCc1ccccc1Cl	1	2	-4	0	7
Cc1cc(C(=O)NN=C2CCCC2)c2ccccc2n1	3	0	-14	1	-19
c1ccc(CNc2c3c(nc4ncnn24)CCC3)cc1	-4	-1	5	6	-53*
COc1cccc(CNC(=O)CC(c2ccc(C)cc2)N2Cc3ccccc3C2=O)c1 (stereo not drawn)	-2	-1	-2	-1	-32*
CC(=O)c1ccc(NC(=O)Nc2sc3nc4n(c(=O)c3c2C)CCC(C)CC4)cc1 (stereo not drawn)	-2	0	4	0	-5
NS(=O)(=O)c1cccc(NC(=O)CSc2nnnn2-c2ccccc2)c1	6	0	1	1	1
CCOC(=O)c1c(NC(=O)c2ccco2)sc2c1CCCCC2	-1	1	1	3	5
CC1CCCC(C)N1CCCNC(=O)c1ccc2c(c1)NC(=O)c1ccccc1S2 (stereo not drawn)	-8	0	3	3	-7
CCCN1CCN(CCCNC(=O)Cn2c(-c3cccs3)cc3cc(Cl)ccc32)CC1	-1	1	2	35*	-18
Cc1cccc(C(=O)N2CCc3cc(CNC(=O)c4ccnn4C)ccc32)c1	-3	-1	2	16	-36*
O=C(NCCc1csc(-c2cccc(F)c2)n1)c1cccs1	-5	0	-3	6	-62*
CC(C)(C)C(=O)Nc1sc2c(c1C#N)CCN(Cc1ccccc1)C2	6	11	0	33*	3
O=C(OCC(=O)N1CCN(c2ccccc2)CC1)c1ccncc1	-1	1	13	1	-5
O=S(=O)(NCC1CCCO1)c1cccc(C(F)(F)F)c1 (stereo not drawn)	-4	0	0	4	-46*
Cc1cccc(C2N3CC4(C(C)C)CN2CC(C(C)C)(C3)C4=O)c1 (stereo not drawn)	-3	0	1	2	-1
COC(=O)CSC1=C(C#N)C(c2cccc(F)c2)CC(=O)N1 (stereo not drawn)	-5	0	22	2	-11
Cc1ccc(NC(=O)c2c(NC(=O)c3ccccc3)sc3c2CCC3)cc1	0	0	-7	-2	-11
CCC(=O)N1CCc2cc(CNC(=O)Cc3ccc(F)cc3)ccc21	0	0	1	0	3
CCOc1ccc(CCNC(=O)COC(=O)Cn2nc(C)c([N+](=O)[O-])c2C)cc1OCC	-2	0	19	4	20
CCCOc1ccc(CNC(=O)CCCN2C(=O)CSc3c2c(C)nn3-c2ccccc2)cc1	-5	0	-4	2	-12
O=C(NCCCCCCNC(=O)c1ccccc1O)c1ccccc1O	-7	-1	10	29	-42*
Clc1c(CSc2nc3ccccc3o2)nc2ccccn12	-8	-1	-3	1	-39*
O=C(CNC(=O)c1ccccc1O)N/N=C/c1cc(Br)ccc1OC(=O)/C=C/c1ccco1	-8	1	15	7	-33*
SMILES	D1 PAM	TRHR agonist	TRHR PAM	D1 agonist	D1 antag
Cc1cc2c(s1)c1cnn(Cc3c(Cl)cccc3Br)c(=O)c1n2C	5	1	-1	0	20
COc1ccc(NC(=O)C(C)N(c2ccccc2)S(C)(=O)=O)cc1 (stereo not drawn)	-1	-1	5	-1	-7
O=C(CN1C(=O)/C(=C/c2ccc(C(F)(F)F)cc2)Sc2ccccc21)NCCCN1CCOCC1	-9	4	7	16	-34*
COC(=O)c1ccc(N=C2SCC(=O)N2C)cc1	-18	0	37*	1	-9
O=C(CSc1nnc(Cn2c(=O)sc3ccccc32)n1-c1ccccc1)NCc1ccco1	-4	0	40*	0	-1
O=C1CSC(=NC2CCCCC2)N1	-1	0	-2	1	12
C=C[C@@H]1c2cc(C)ccc2N(S(=O)(=O)c2ccc(C)cc2)[C@H](c2ccc(OC(C)=O)cc2)C1(C#N)C#N	0	1	-3	40*	nt
